Reference: PubChem BioAssay (NCI)
The panel holds about 83,000 compounds, 20% with a hit somewhere; the sample as a whole holds those more often.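 Values shown are percent growth following 48 h exposure of cells in 96-well plates to a single concentration of compound; below 10 was considered active.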 Unmarked numbers belong to inactive results. Activity calls are given as the source filed them.

What was measured:
Experiment in all cases: NCI-60 one-dose screen, 48 h (100 = growth as untreated, 0 = no growth, -100 = all killed)
Details in all cases: 10 µM unless noted
[1] = system: NCI-H23 lung
[2] = system: NCI-H226 lung
[3] = system: NCI-H322M lung
[4] = system: HOP-62 NSCLC
[5] = system: NCI-H460 lung
[6] = system: HOP-92 NSCLC
[7] = system: NCI-H522 lung
[8] = system: A549/ATCC NSCLC
[9] = system: 786-0 renal
[10] = system: COLO 205 colon

Row | Compound | growth [1] | growth [2] | growth [3] | growth [4] | growth [5] | growth [6] | growth [7] | growth [8] | growth [9] | growth [10]
1 | C#C[C@]1(O)CC[C@H]2[C@@H]3CC=C4c5sc(Nc6cc(Cl)ccn6)nc5CC[C@]4(C)[C@H]3CC[C@@]21C | 35.4% | 22.9% | 59.3% | 14.1% | 13.5% | 18.4% | 30.2% | 37.5% | -70.8% (active) | 21.2%
2 | O=C1Nc2cc(OC(F)(F)F)ccc2Oc2ccc(-c3ccnc(N4CC[C@H](O)C4)c3)cc21 | 27.6% | -8.84% (active) | 55.1% | 25.3% | -47.1% (active) | 45.7% | -28% (active) | 0.655% (active) | 6.88% (active) | –
3 | O=c1cc(-c2ccccc2)nc2sc(-c3c[nH]c4ccc(Br)cc34)nn12 | 104% | 87.6% | 92.8% | 107% | 106% | 86% | 86.2% | 97.6% | 92.6% | 104%
4 | CCN(CC)CCCC(C)NCC(=O)NC(c1ccc2c(c1)OCO2)c1cc(Cl)c2cccnc2c1O (stereo unspecified) | 41.7% | 41.2% | 35.2% | 21.6% | 8.77% (active) | 35.9% | 37.4% | 24.1% | 7.03% (active) | 17.6%
5 | Clc1ccccc1/C=C/c1nn2c(-c3ccncc3)nnc2s1 | 99% | 91% | 100% | 108% | 102% | 103% | 101% | 106% | 96.9% | –
6 | CC(C)SC1=NC(=C(C(=N1)NC2=ClC=CC=C2)C#N)C3=CC=CC=C3 | 37.7% | 69.3% | 28% | 72.9% | 22.2% | 76.6% | 84.5% | 35.2% | 34.7% | –
7 | COc1ccc(N2CCN(C(=O)CSc3ccc(-c4nc5cc(C)c(C)cc5[nH]4)cn3)CC2)cc1 | 54.5% | 66.8% | 76.6% | 84.9% | 89.9% | 85% | 36% | 77.3% | 102% | –
8 | Cn1c2ccccc2c2c3c(c4c5ccc(Br)cc5oc4c21)C(=O)N(O)C3=O | 80% | 70.9% | 96.8% | 59.8% | 42.3% | 81.6% | 48.7% | 85.6% | 89.8% | –
9 | Cc1ccccc1/C=C/c1nn2c(-c3ccoc3C)nnc2s1 | 97.8% | 100% | 99.4% | 107% | 102% | 93.9% | 92.4% | 90% | 90.8% | 108%
10 | O=S(=O)(NC1CC2CCC1C2)c1ccc2c(c1)C(=NO)c1cc(S(=O)(=O)NC3CC4CCC3C4)ccc1-2 (stereo unspecified) | -84.2% (active) | 75.2% | 58.3% | -70.5% (active) | 23.5% | -4.1% (active) | 32.4% | 75% | 31.3% | –
11 | N#C/C(=C\c1ccc(Cl)cc1Cl)C(N)=O | 104% | 109% | 100% | 101% | 106% | 122% | 93.9% | 109% | 101% | –
12 | CCOC(=O)/C(F)=C/C1CC1C1CCCCC1 (stereo unspecified) | 97.4% | 104% | 105% | 122% | 104% | 83.1% | 103% | 104% | 102% | –
13 | C=CCn1c(SCC(=O)Nc2cccc(C(=O)/C=C/c3ccccc3Cl)c2)nc2ccccc2c1=O | 94.7% | 91.8% | 92% | 108% | 93% | 70.7% | 84.8% | 86.2% | 88% | –
